Test results from PubChem BioAssay (NCATS).
Results filed as inconclusive are left out. Entries that show only a call come without a potency. Active and inactive are the calls of the source. Calls come from the whole dose curve; as a rule, active = well fitted cell-killing curve with a large enough effect; inconclusive = small, poorly fitted or top-dose-only effect; inactive = no such curve, though single readings can be large or run the other way.

experiment: qHTS of pediatric cancer cell lines to identify multiple opportunities for drug repurposing: Primary screen for SK-N-MC cells (AID 1347093); conditions: SK-N-MC viability, CellTiter-Glo luminescence, 48 h; series mostly up to 46 µM
In short: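 Metabolically active cells were quantified by ATP-dependent luminescence (CellTiter-Glo, 15 min at room temperature) following 48 h treatment. Cells had been plated at 500-1,000 per well and settled for 5 h beforehand.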

Question: Which Potency does the source give for `CN(C)CCOC(=O)C(c1ccccc1)C1(O)CCCC1` (stereo not given) here?
Answer: The Potency was “inactive”.

Question: For `O=C(O)P(=O)(O)O`, which Potency is on record?
Answer: Its Potency is “inactive”.

Question: With `CC1(COc2ccc(CC3SC(=O)NC3=O)cc2)CCCCC1` (stereo not given) as the compound, how does the Potency read?
Answer: Its Potency is “inactive”.

Question: Which Potency does the source give for `COc1cc(NS(=O)(=O)c2ccc(N)cc2)ncn1` here?
Answer: Its Potency is “inactive”.

Question: For `Cc1ccc(S(=O)(=O)NC(=O)NC2CCCC2)cc1`, which Potency is on record?
Answer: Its Potency is “inactive”.

Question: For `O=[N+]([O-])c1cccc(S(=O)(=O)NCCNS(=O)(=O)c2cccc([N+](=O)[O-])c2)c1`, which Potency is on record?
Answer: Its Potency is “inactive”.

Question: For `c1ccc(-c2nc[nH]c2-c2ccccc2)cc1`, which Potency is on record?
Answer: The Potency was “inactive”.

Question: For `CCc1ccc(C(=O)C(C)CN2CCCCC2)cc1` (stereo not given), which Potency is on record?
Answer: Its Potency is “inactive”.

Question: Which Potency does the source give for `C=C[C@@]1(C)CC(=O)[C@]2(O)[C@@]3(C)[C@@H](O)CCC(C)(C)[C@@H]3[C@H](O)[C@H](OC(C)=O)[C@@]2(C)O1` here?
Answer: Its Potency is “inactive”.

Question: With `CN1CCN(C2=Nc3ccccc3Sc3ccc(Cl)cc32)CC1` as the compound, how does the Potency read?
Answer: Its Potency is “inactive”.

Question: With `CCN(CC)CCNC(=O)COc1ccc(OC)cc1` as the compound, how does the Potency read?
Answer: Its Potency is “inactive”.

Question: With `CCCCCCCCCCCCCC(=O)OC(C)C` as the compound, how does the Potency read?
Answer: The Potency was “inactive”.

Question: For `Cc1nc(-c2ccc(Cl)cc2)oc1COC(C)(C)C(=O)O`, which Potency is on record?
Answer: The Potency was “inactive”.

Question: For `O=C(O)CCc1nc2ccccc2[nH]1`, which Potency is on record?
Answer: The Potency was “inactive”.

Question: Which Potency does the source give for `CCOc1ccc(NC(C)=O)cc1` here?
Answer: The Potency was “inactive”.
